From PubChem BioAssay
Pf growth 96h = inhibits malaria parasite growth, 96 h. AID 504834. P. falciparum luciferase reporter growth, 96 h. Potency, µM (titrated, usually from 28.7 µM), without a hit: top-dose activity change, negative = inhibition, most hits filed as inhibitors. 6.9% of 320,000 active; further: potency means the concentration at half of the fitted maximal effect; on the % scale 0 is the no-effect control and ±100 the full control effect
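96 h incubation, 37 C, 5% CO2, of luciferase-reporter P. falciparum-infected RBCs (2% hematocrit, 0.05% parasitemia final) with test compounds; endpoint luminescence.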
Cycloheximide cs = counter-screen for Shiga toxin inhibitors: cycloheximide protein synthesis inhibition; 12% of 300,000 active; AID 2314; max response, %; cell reporter, cycloheximide protein synthesis inhibition counterscreen; in the data active means max response mostly above about 13%, no sharp cut-off; inactive means mostly below about 14%; further: read at 38.3 µM for the half of the compounds with a filed dose; 0% is about no effect
Shiga toxin inh = inhibitors of Shiga toxin in Vero cells | Vero cells, Shiga toxin protein synthesis inhibition reporter | inhibition, % at 38.7 µM | 9.2% of 290,000 active | AID 2315; in the data active means inhibition mostly above about 28%, no sharp cut-off; inactive means mostly below about 43%; further: 0% is about no effect
Pf growth 48h = P. falciparum growth inhibition at 48 hours (one generation); 5.9% of 310,000 active; Potency, µM (series often up to 28.7 µM), for the others: at the top dose activity change, negative = inhibition, actives largely listed as inhibitors; P. falciparum luciferase growth in erythrocytes, 48 h; further: potency means the concentration at half of the fitted maximal effect; on the % scale 0 is the no-effect control and ±100 the full control effect
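A one-generation exposure of luciferase-tagged malaria parasites in RPMI 1640/Albumax erythrocyte culture, 37 C and 5% CO2. Inhibition is inferred from decreased luminescence after adding detection reagent.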
Marburg entry inh = blocks Marburg virus binding to or entry into cells; Marburg virus pseudotyped entry inhibition, cell reporter; Potency, µM (top dose mostly 37.8 µM), without a hit: at the highest dose activity change, negative = inhibition, actives largely listed as inhibitors; 1.8% of 300,000 active; calls by dose curve; tested in HEK293 cells; further: potency means the concentration at half of the fitted maximal effect; on the % scale 0 is the no-effect control and ±100 the full control effect
LASV entry inh = Lassa virus entry inhibition; AID 540256; Lassa virus pseudotype entry inhibition, cell reporter; Potency, µM (highest dose often 37.9 µM), for the others: top-dose activity change, negative = inhibition, usual class: inhibitors; 1.2% of 300,000 active; calls by dose curve; tested in HEK293 cells; further: potency means the concentration at half of the fitted maximal effect; on the % scale 0 is the no-effect control and ±100 the full control effect; nearly all actives have a fitted effect of over 50% in size
The depositor's hits bear a star; [ ] = another dose, or the depositor's remark. Only some compounds are listed: those with a hit (about 19% of all), similar ones and a draw of the others. Unless noted, the call rests on the fitted dose curve; in most records, active means well fitted inhibition curve with a large enough effect; inconclusive means small, poorly fitted or top-dose-only effect, or another doubt; inactive means no such curve, though single readings can be large or run the other way.

Cn1ccc(-c2ccccc2)n1 was read as Pf growth 96h 1.65µM*, Cycloheximide cs 19.1*, Shiga toxin inh 12.5 and Pf growth 48h 4.4%.
Screening COc1ccc(C(=O)N/C(=C/c2cccs2)C(=O)NC(C)(C)C)cc1OC returned Pf growth 96h 0.7%, Cycloheximide cs 1.4, Shiga toxin inh -15.4, Pf growth 48h -15.8%, Marburg entry inh -1.4%[46.1 µM] and LASV entry inh -11.0%[46.1 µM].
`O=C(CCSc1ccccn1)Nc1ccc(Br)cc1` gave Pf growth 96h 182.9%, Cycloheximide cs 49.1*, Shiga toxin inh 101.4*, Pf growth 48h 164.1%, Marburg entry inh inconclusive and LASV entry inh inconclusive.
For Clc1cccc(-c2nc(NCc3cccnc3)c3ccccc3n2)c1 the results were Pf growth 96h inconclusive, Cycloheximide cs -4.3, Shiga toxin inh -18.1, Pf growth 48h inconclusive, Marburg entry inh -18.2% and LASV entry inh 29.2%.
`COc1cc(OC)c(-c2nc3cnccc3n2C)cc1OC` gave Pf growth 96h -13.4%, Cycloheximide cs 1.0, Shiga toxin inh -4.8, Pf growth 48h 0.6%, Marburg entry inh -11.8% and LASV entry inh inconclusive.
`CCOc1ccccc1CNC(=O)c1ccc(NC(=O)C2=C(C)OCCS2)cc1` gave Pf growth 96h 6.57µM*, Cycloheximide cs -7.1, Shiga toxin inh -7.1 and Pf growth 48h inconclusive.
For COc1ccccc1C(=O)NC(C)C(c1cccs1)N1CCN(C)CC1 (configuration not stated) the results were Cycloheximide cs 7.2, Shiga toxin inh 1.6, Pf growth 48h inconclusive, Marburg entry inh 0.3% and LASV entry inh 20.8%[14.3 µM].
Screening Clc1ccccc1-c1nnc2sc(C3COc4ccccc4O3)nn12 (configuration not stated) returned Pf growth 96h inconclusive, Cycloheximide cs 13.4, Shiga toxin inh 25.3, Pf growth 48h inconclusive, Marburg entry inh 7.2% and LASV entry inh 11.1%.
`COc1ccc(C(=O)N2CC(=O)Nc3ccc(F)cc3C2c2ccccc2)cc1` (configuration not stated) gave Pf growth 96h inconclusive, Cycloheximide cs -0.6, Shiga toxin inh -6.4, Pf growth 48h inconclusive, Marburg entry inh -27.4%[46.1 µM] and LASV entry inh -9.7%[46.1 µM].
For CCCC(=O)N(Cc1cc(=O)[nH]c2ccccc12)c1ccc(C)cc1 the results were Pf growth 96h inconclusive, Cycloheximide cs -2.9, Shiga toxin inh -3.5, Pf growth 48h inconclusive, Marburg entry inh inconclusive and LASV entry inh -17.4%.
Screening CCOc1cc(/C=N/NC(=O)CCCC(=O)NC2CCCCC2)ccc1O returned Pf growth 96h inconclusive, Cycloheximide cs -4.9, Shiga toxin inh -3.3, Pf growth 48h 1.9%, Marburg entry inh -9.8% and LASV entry inh 9.8%.
`Cc1cccc(C)c1OCc1cc(C(=O)N2CCN3CCCC3C2)no1` (configuration not stated) gave Pf growth 96h 33.6%, Cycloheximide cs 18.7*, Shiga toxin inh 44.5*, Pf growth 48h -1.7%, Marburg entry inh 14.9% and LASV entry inh 0.1%.
COC(=O)c1ccc(CSc2nc3c(c(=O)n2-c2ccccc2)SCC3)o1 was read as Pf growth 96h inconclusive, Cycloheximide cs 7.2, Shiga toxin inh 9.5, Pf growth 48h 10.4µM*, Marburg entry inh 6.9% and LASV entry inh 6.3%.
Screening CCC(=O)Nc1cccc(-n2nnnc2SCC(=O)N2CCCCC2)c1 returned Pf growth 96h -8.8%, Cycloheximide cs 17.5*, Shiga toxin inh 27.4, Pf growth 48h 6.2%, Marburg entry inh 0.1% and LASV entry inh 0.5%.
For CCCCC/C(=N\NC(=O)CCC(=O)NCc1ccccc1)c1ccccc1 the results were Pf growth 96h inconclusive, Cycloheximide cs -3.0, Shiga toxin inh -5.1, Pf growth 48h -16.4%, Marburg entry inh inconclusive and LASV entry inh inconclusive.
Screening CC(C)Cc1nc(N2CCNCC2)c(C#N)c2c1CCC2 returned Pf growth 96h -1.5%, Cycloheximide cs -0.9, Shiga toxin inh -1.8, Pf growth 48h inconclusive, Marburg entry inh inconclusive and LASV entry inh -1.9%.
`Cc1cccc(-c2[nH]c(C(C)(C)C)nc2-c2ccc3c(c2)OCO3)n1` gave Cycloheximide cs -5.8 and Shiga toxin inh -13.7.
